Most compounds without a hit are left out; they make up all but 2.5% or so of the library.
CHT inh – human CHT choline transport inhibition. CHT-expressing cells, membrane potential dye, choline response; hits give low values. B-score at 10 µM. 310,000 tested, 0.86% active. AID 488975;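 active = B-score over 3 SD under the library average, and starting fluorescence ratio not unusually high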;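 also: choline stimulus applied at its EC90 after an EC20 pre-addition; B-score computed on integrated fluorescence ratio after choline addition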
Target sequence (Q9GZV3 whole entry, looked up): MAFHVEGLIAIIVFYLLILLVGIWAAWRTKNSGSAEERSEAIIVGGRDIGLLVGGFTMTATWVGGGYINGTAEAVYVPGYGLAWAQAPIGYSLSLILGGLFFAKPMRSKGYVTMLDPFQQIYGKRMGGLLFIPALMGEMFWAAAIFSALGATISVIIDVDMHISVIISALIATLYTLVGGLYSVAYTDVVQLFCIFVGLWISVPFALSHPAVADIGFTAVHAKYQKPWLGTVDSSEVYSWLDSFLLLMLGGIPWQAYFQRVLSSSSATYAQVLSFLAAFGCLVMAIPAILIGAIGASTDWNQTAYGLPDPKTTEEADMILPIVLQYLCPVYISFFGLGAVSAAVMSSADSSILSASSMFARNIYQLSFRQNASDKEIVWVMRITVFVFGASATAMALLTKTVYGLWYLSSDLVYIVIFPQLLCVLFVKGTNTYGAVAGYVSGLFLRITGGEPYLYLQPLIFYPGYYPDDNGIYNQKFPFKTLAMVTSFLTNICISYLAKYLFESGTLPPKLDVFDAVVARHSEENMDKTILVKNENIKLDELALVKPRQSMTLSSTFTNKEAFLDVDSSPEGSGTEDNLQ
PKA-R1A activ – activates the PKA-R1A holoenzyme complex | PKA-R1A dissociation, Cy5-IP20 fluorescence polarization; scaled: DMSO 0%, 113 µM cGMP 100% | activation, % at 11.4 µM | 340,000 tested, 0.083% active | AID 504707;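 active = percent activation above the mean of all tested compounds plus 3 SD, cut at about 19% in these data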;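 also: higher means more PKAc released from R1A so a rise in polarization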
PKA-R2B activ – activators of human PKA-R2B complex | P22694+P31323 | activation, % at 11.4 µM | 340,000 tested, 0.079% active | PKA-R2B holoenzyme dissociation, Cy5-IP20 fluorescence polarization; R2B truncated from residue 108, S112A mutant; 0% DMSO only, 100% 113 µM cGMP;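 active = activation above a cutoff set at the mean over all compounds plus 3 SD, cut at about 18% in these data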;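 also: higher means more holoenzyme dissociation and a rise in polarization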
TMEM16A act – mouse TMEM16A channel activation, primary screen. Q8BHY3. HEK293 TMEM16A/YFP-H148Q/I152L, iodide quench fluorescence; hits give low values. B-score at 10 µM. 340,000 tested, 0.3% active;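 active = fluorescence-ratio B-score plate-corrected deviation score at least 3 library SD below zero, with starting fluorescence score within 5 deviations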;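 also: channel opened by trigger with iodide after compound preincubation; score built on the fluorescence ratio of max minus min over baseline; more negative score means more quench and so TMEM16A activation or potentiation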
TMEM16A inh – inhibitors of mouse TMEM16A calcium-activated chloride channel; Q8BHY3; HEK293 TMEM16A/YFP iodide influx fluorescence, ionomycin; normalized B-score (activity score, 25-100; higher = stronger inhibition) at 10 µM; 310,000 tested, 1.2% active;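 active = ratio plate-corrected score three or more library SD toward inhibition, starting fluorescence score within five deviations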;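 also: score derived from kinetic fluorescence span divided by baseline fluorescence per well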
CHT PAM – allosteric activators of human choline transporter CHT; B-score at 10 µM; 310,000 tested, 0.49% active; CHT-expressing cells, membrane potential dye, choline EC20; hits give high values; LV-AA mutant CHT in HEK293 cells; Q9GZV3; AID 488977;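 active = initial fluorescence not abnormally high and integrated response B-score, plate-corrected, over 3 SD above library mean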
CHT inh conf – confirmation of human choline transporter CHT inhibitors; CHT activity remaining % of control (hits give low values), % at 10 µM; 2,400 tested, 70% active; shares compounds with CHT inh; CHT-expressing cells, choline membrane potential dye; LV-to-AA substituted CHT, HEK293 cells;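 active = choline transporter activity left, mean of duplicates at 10 µM, below buffer-only control mean minus 3 SD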;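 also: depolarization triggered by choline at its EC90 following an EC20 pre-addition; 0% = hemicholinium-3 full block and 100% = buffer-only control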
HEK293 CHT ctr – activity in parental HEK293 cells lacking CHT; AID 493222; shares compounds with CHT inh; 2,400 tested, 4% active; membrane potential ratio readout (active if shifted either direction beyond buffer ±3SD; no single direction) at 10 µM; membrane potential dye, choline response; active = decrease or increase beyond buffer ±3SD;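 also: parental cells lack the transporter so any hit is non-specific; ratio is peak minus trough fluorescence over baseline after EC90 choline challenge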
* marks the source's active call; other numbers are inactive results; i = inactive; nt = no result given.

SMILES	CHT inh	PKA-R1A activ	PKA-R2B activ	TMEM16A act	TMEM16A inh	CHT PAM	CHT inh conf	HEK293 CHT ctr
CCOC(=O)c1oc2ccccc2c1COC(=O)CNC(=O)c1ccco1	i	-3	-7	i	i	i	nt	nt
Cc1ccc(NC(=O)CNC(=O)c2cccc(Cl)c2)nc1	-6.2*	-11	3	i	i	i	26%*	i
CCN(CC)CCCn1c2c(c(SCC(=O)N3CCc4ccccc43)nc1=O)CCC2	-8*	0	10	i	i	i	42%*	i
O=C(CS(=O)(=O)Nc1ccc(F)cc1Cl)Nc1ccc(F)cc1Cl	-11*	-2	-6	i	i	i	66%*	i
Cc1cccc(C(=O)NNC(=S)NC(=O)c2cccs2)c1	-7.5*	9	-2	i	i	i	29%*	i
CCOc1cc2[nH]c(=S)n(C3CCN(Cc4ccccc4)CC3)c(=O)c2cc1OCC	-5.8*	-9	7	i	i	i	i	i
CC1CCCCC1NC(=O)CCCn1c(=S)[nH]c2ccsc2c1=O (centres undefined)	i	0	6	i	i	i	nt	nt
Cn1c(NCCCO)nc2ccccc21	i	-1	8	i	i	i	nt	nt
Cc1cccc(N2CCN(C(c3ccccc3)c3nnnn3C(C)(C)C)CC2)c1C (centres undefined)	i	-7	-8	i	i	i	nt	nt
CCOC(=O)c1ccc(N2CCOCC2)c(NC(=O)c2nccnc2C(=O)O)c1	i	-8	2	i	i	i	nt	nt
O=C(c1ccc(Br)cc1)N1CCCC(c2nc(-c3cccs3)no2)C1 (centres undefined)	i	-2	2	i	i	i	nt	nt
Cc1[nH]nc2c1-c1nc3ccccc3nc1C(C)(C)C2	-5*	13	9	i	25*	i	i	i
CCN(CC)S(=O)(=O)c1cccc(-c2nnc(SCC(=O)c3cc(C)n(C)c3C)o2)c1	i	0	1	i	i	i	nt	nt
CCc1cc(-c2nc(N)ncc2-c2csc(C)n2)c(O)cc1OC	-7.8*	-2	-8	i	i	i	i	i
Cc1cccc(CCNC(=O)C2CCCN(c3ncnc4c3nc3n4CCCCC3)C2)c1 (centres undefined)	-7.6*	-21	1	i	i	i	19%*	i
CCCn1c2ccccc2c2cnn(CC(=O)NCCN(CC)CC)c(=O)c21	-9.1*	-3	8	i	i	i	-3.9%*	i
Cc1cc(-c2ccccc2)n(-c2ccc(C(=O)N3CCN(c4ncccn4)CC3)cc2)n1	-6.4*	-7	0	i	i	i	71%*	i
O=C(CN1C(=O)c2ccccc2C1=O)Nc1ccc(Cl)cn1	-5.1*	-20	-11	i	i	i	i	i
COc1ccc(-n2ccnc2SCC(=O)NO)cc1	-5.3*	-1	-5	i	i	i	i	i
CCOC(=O)c1ccc2c(c1)N(CC(=O)N1CCCC1)C(=O)C(C)(C)O2	i	10	1	i	i	i	nt	nt
Cc1ccc(/C=C2\SC(=O)N(CCC(=O)N3CCN(C)CC3)C2=O)cc1	i	-1	2	i	i	i	nt	nt
CN(CCOc1ccccc1)C(=O)C1CCC(=O)N(CCCN2CCCC2=O)C1 (centres undefined)	i	-4	-5	i	i	i	nt	nt
CCC1(C)Cc2c(sc3nnn(CC(=O)Nc4ccccc4)c(=O)c23)CO1 (centres undefined)	i	-5	-5	i	i	i	58%*	i
O=c1oc2ccccc2c(Cl)c1CN1CCCCC1	-6.9*	8	-4	i	i	i	31%*	i
Clc1ncc(CN2CCN(c3ccccc3)CC2)s1	i	3	-15	i	i	i	nt	nt
SMILES	CHT inh	PKA-R1A activ	PKA-R2B activ	TMEM16A act	TMEM16A inh	CHT PAM	CHT inh conf	HEK293 CHT ctr
CCN(C[C@H]1N[C@@](C)(C(=O)OC)[C@H]2C(=O)N(Cc3ccccc3)C(=O)[C@@H]12)S(=O)(=O)c1ccc(OC)cc1	nt	7	4	nt	nt	nt	nt	nt
COc1cccc(NC(=S)N(Cc2ccc(C(=O)O)cc2)Cc2ccc(OC)c(OC)c2)c1	-6.4*	12	5	i	i	i	51%*	i
O=C(C[n+]1cc(Br)cc2ccccc21)c1ccccc1	-6.4*	-6	2	i	i	i	56%*	2.4*
Cc1cc(C)nc(/N=C(\N)Nc2cccc(OCc3ccccc3)c2)n1	i	6	-18	i	i	i	nt	nt
COc1ccc(NC(=O)CCN2C(=O)c3cccc([N+](=O)[O-])c3C2=O)cc1	-11*	3	1	i	i	i	i	i
CC(C)(C)OC(=O)N1CCc2onc(-c3ccc(Br)cc3)c2C1=O	nt	-3	-2	nt	nt	nt	nt	nt
CCOc1cccc(-c2nn(-c3ccccc3)cc2/C=C(/C#N)C(=O)NCCCn2ccnc2)c1	-9.2*	-3	1	i	i	i	61%*	i
Cc1ccc(Nc2nc(N)c3ccccc3n2)cc1Cl	i	-3	2	i	i	i	nt	nt
CC(C)(C)C(=O)NC(=S)Nc1cc(C(F)(F)F)ccc1N1CCOCC1	-5*	-7	3	i	i	i	i	i
N=C1CCCN1CC(=O)c1ccc(Cl)cc1	-10*	-1	-3	i	i	i	9.8%*	i
CC(NC(=O)c1cc(S(=O)(=O)N(C)C)ccc1Cl)c1ccc(-n2ccnc2)cc1 (centres undefined)	i	-10	-6	i	i	i	nt	nt
CCOC(=O)c1cc2c(s1)-c1c(C)cccc1OC2	-6.8*	0	-9	i	i	i	68%*	i
